# Source: PubChem BioAssay AID602477 (National Center for Advancing Translational Sciences (NCATS), 2012)
# Records with an inconclusive call do not appear. Calls of active or inactive are those of the source. The call rests on the fitted dose curve; in most records, active means well fitted activation curve with a large enough effect; inconclusive means small, poorly fitted or top-dose-only effect; inactive means no such curve, though single readings can be large or run the other way.
# Assay: FLuc inhibitory activity for the follow-up compounds in a cell-based assay to assess the activity of miR-21
# Conditions: HeLa miR-21-FLuc reporter, luciferase luminescence, 48 h; series mostly up to 38.3 µM; activity change, positive = activation: at the top concentration
# Description: NCGC Assay Overview: Firefly (Photinus pyralis) luciferase is one of the most commonly used transcriptional reporters. It is considered one of the more dynamically responsive reporters - that is, responsive to changes in reporter transcription - as it requires no post-translational modifications and is enzymatically active directly after protein synthesis (Wood, 1998). With no endogenous expression in mammalian cells and without the requirement of external excitation, it offers very little background signal, thus generally providing excellent signal to background for most assays. Previous profiling work to determine the prevalence of compounds that affect FLuc enzymatic activity (PubChem AID 411) identified that ~3% of the MLSMR library (then at ~72K) inhibited FLuc (Auld et al., 2008). […] Of the compounds identified in this profile that inhibited FLuc, 151 compounds were selected for further analysis, in an effort to better understand their mode of inhibiting FLuc. The assay described here was to determine the activity of the compounds in a cell-based firefly luciferase reporter gene assay originally designed to identify antagonists of miR-21. Compounds that inhibit miR-21 or compounds that stabilize FLuc intracellularly are identified as active compounds in the assay.
# NCGC Assay Protocol Summary: Reagents: In-house detection reagent: 300mM Tris-HCl, 300mM Trizma base, 300mM MgCl, 1% Triton-X100, 5mM DTT, 500uM Coenzyme A trilithium salt (Sigma #C3019),450uM ATP (Sigma #A7699), 1mM D-luciferin sodium salt monohydrate (Biosynth #L8240) HeLa cells stably expressing firefly luciferase (FLuc) under the control of a CMV promoter (upstream) and a miR-21 binding sequence directly downstream of the gene. These cells endogenously express miR-21. Control compounds used were two known firefly luciferase inhibitors (3-(5-(3-chlorophenyl)-1,2,4-oxadiazol-3-yl)benzoic acid and 5-(2-fluorophenyl)-3-phenyl-1,2,4-oxadiazole), and DMSO. Assay Summary: 6uL of HeLa miR-21-FLuc cells in assay buffer (DMEM, Invitrogen #21063-029; 10% FBS, HyClone #SH30071.03) were dispensed at 2000cells/well (3.3 x 10^5 cells/mL) into Greiner solid-white TC-treated 1536-well plates using a Multidrop Combi (Thermo Fisher Scientific). Plates were incubated for one hour at 37 degree Celsius, 95% humidity, 5% CO2. These assay plates were then treated with 23nL of compound or DMSO using a Kalypsys pin tool, which allows for delivery of a 12-point titration of each compound to the assay plate, with a final compound concentration ranging from approximately ~38uM to 0.2nM. Assay plates were then incubated for 48 hours. After incubation, plates were allowed to come to RT for one hour prior to delivery of 3uL of 3X luciferase detection reagent. After a 15 minute incubation to allow for cell lysis, luciferase activity was measured using a ViewLux CCD imager (PerkinElmer), with an average exposure time of 2-12 seconds.
SMILES,"activity change, positive = activation",Potency
O=C(Nc1ccccc1C(=O)O)c1cc(S(=O)(=O)NCc2ccccc2)ccc1Cl,-6.4% (inactive),–
O=C(O)c1cccc(NC(=O)c2cccc(S(=O)(=O)Nc3cccc(F)c3)c2)c1,7.01% (inactive),–
Cc1ccc2nc(-c3ccc(N)cc3)sc2c1,–,0.0356 µM (active)
Nc1ccccc1C(=O)Nc1cccc(C(=O)O)c1,–,11.3 µM (active)
O=C(Nc1ccccc1C(=O)O)c1ccccc1,–,25.2 µM (active)
CCCC(=O)Nc1nc2ccc(OCC)cc2s1,–,2.83 µM (active)
O=C(Nc1ccccc1C(=O)O)c1cc(S(=O)(=O)Nc2ccccc2)ccc1Cl,6.76% (inactive),–
CCOc1c(Cl)cc(C(=O)Nc2ccccc2C(=O)O)cc1Cl,–,5.04 µM (active)
O=C(Nc1c(Cl)cc(Cl)cc1-c1nc2ccccc2s1)c1ccc(Br)o1,–,12.6 µM (active)
COc1c(C)cccc1C(=O)Nc1ccc(-c2nc3ccccc3s2)c(Cl)c1,–,22.5 µM (active)
Cc1ccc(C(=O)Nc2cccc(C(=O)O)c2)cc1S(=O)(=O)N1CCCC1,–,1 µM (active)
COc1ccc2nc(NC(=O)c3ccc(NS(=O)(=O)c4cccs4)cc3)sc2c1,–,8.95 µM (active)
COc1ccc(Br)cc1C(=O)Nc1ccc(C(=O)O)cc1,–,7.98 µM (active)
COc1ccc2nc(NC(=O)c3ccc4ncsc4c3)sc2c1,–,2.83 µM (active)
Cc1ccc(C(=O)Nc2ccccc2C(=O)O)cc1S(=O)(=O)N1CCCCCC1,–,2.83 µM (active)
Cc1ccc(C(=O)Nc2cccc(C(=O)O)c2)cc1S(=O)(=O)N1CCCCC1,–,0.565 µM (active)
COc1ccc2nc(NC(=O)c3cccs3)sc2c1,–,10 µM (active)
Cc1c(NC(=O)c2cc(-n3cnnc3)ccc2Cl)cccc1-c1nc2ccccc2s1,–,2.83 µM (active)
O=C(O)c1cccc(NC(=O)c2ccc(COc3ccc(Cl)cc3)cc2)c1,–,12.6 µM (active)

SMILES,"activity change, positive = activation",Potency
Cn1c(N/N=C/c2cc3ccccc3nc2Cl)nc2ccccc21,–,0.711 µM (active)
Nc1ccccc1-c1nc2ccccc2s1,–,3.18 µM (active)
Cc1c(NS(C)(=O)=O)cccc1-c1nc2ccccc2s1,–,4 µM (active)
COc1ccc2nc(NC(=O)CCc3ccc(OC)c(OC)c3)sc2c1,–,12.6 µM (active)
Cc1c(C)c2ccc(OCC(=O)Nc3ccccn3)c(C)c2oc1=O,–,0.0056 µM (active)
O=C(O)c1cccc(NC(=O)c2ccc(S(=O)(=O)c3ccccc3)cc2)c1,15.2% (inactive),–
Nc1ccc2nc(-c3ccccc3)sc2c1,–,0.0634 µM (active)
Cc1cccc(C(=O)Nc2ccccc2C(=O)Nc2ccc(C(=O)O)cc2)c1,–,15.9 µM (active)
COc1ccc2nc(NC(=O)c3nc(S(=O)(=O)Cc4ccc(C)cc4)ncc3Cl)sc2c1,–,2.52 µM (active)
CC(=O)Oc1ccc(C(=O)Nc2ccccc2C(=O)Nc2cccc(C(=O)O)c2)cc1,-13% (inactive),–
Nc1ccc(-c2nc3ccc(C(=O)O)cc3s2)cc1,–,0.0142 µM (active)
O=C(Nc1ccccc1C(=O)O)c1ccc(NC(=O)C2CCCO2)cc1 (stereo not drawn),13.9% (inactive),–
CC(=O)Oc1ccc(C(=O)Nc2ccccc2C(=O)Nc2ccc(C(=O)O)cc2)cc1,-3.44% (inactive),–
O=C(Nc1ccccc1C(=O)O)c1ccc(Cl)c(S(=O)(=O)N2CCOCC2)c1,–,12.6 µM (active)
Cc1ccc(C(=O)Nc2cccc(C(=O)O)c2)cc1,–,0.126 µM (active)
NC(=O)Cc1ccc2sc(-c3ccccc3)nc2c1,–,1.26 µM (active)
CCOc1ccc2nc(NC(=O)Cc3cccs3)sc2c1,–,3.56 µM (active)
CCOc1ccc(C(=O)Nc2cccc(C(=O)O)c2)cc1Cl,–,0.356 µM (active)
O=C(O)c1ccc(NC(=O)c2cccc(C(=O)Nc3ccc(C(=O)O)cc3)c2)cc1,8.99% (inactive),–
